PostGolgi yeast = growth inhibition of a yeast mutant, post-Golgi transport screen; inhibition, % at 10 µM; post-Golgi transport phenotypic cell assay; actives 0.9% (n = 98,000); AID 739;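 also: yeast cells grown in 1536-well plates; yeast grown about 18 h at 30C before absorbance read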
Cav32 inh = blocks human Cav3.2 T-type calcium channel; O95180; Cav3.2-expressing cells, Fluo-4 calcium fluorescence FDSS; stronger effect = lower value; B-score at 10 µM; actives 4% (n = 100,000);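 active = single-dose well whose peak fluorescence ratio is a statistical outlier from its plate by either plate-standardised score or position-corrected B-score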
hDAT+cocaine = changed human dopamine transporter uptake under cocaine IC80; Q01959; LLC-PK1 hDAT cells, [14C]-dopamine uptake with cocaine IC80; actives deviate in either direction; B-score at 10 µM; actives 1.3% (n = 110,000);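 active = Z score or B-score, a plate-position-corrected score, falls beyond the plate's 99.7% confidence bounds, in either direction; inactive = both scores lie inside the 99.7% bounds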
Target sequence (Q01959 whole entry, looked up): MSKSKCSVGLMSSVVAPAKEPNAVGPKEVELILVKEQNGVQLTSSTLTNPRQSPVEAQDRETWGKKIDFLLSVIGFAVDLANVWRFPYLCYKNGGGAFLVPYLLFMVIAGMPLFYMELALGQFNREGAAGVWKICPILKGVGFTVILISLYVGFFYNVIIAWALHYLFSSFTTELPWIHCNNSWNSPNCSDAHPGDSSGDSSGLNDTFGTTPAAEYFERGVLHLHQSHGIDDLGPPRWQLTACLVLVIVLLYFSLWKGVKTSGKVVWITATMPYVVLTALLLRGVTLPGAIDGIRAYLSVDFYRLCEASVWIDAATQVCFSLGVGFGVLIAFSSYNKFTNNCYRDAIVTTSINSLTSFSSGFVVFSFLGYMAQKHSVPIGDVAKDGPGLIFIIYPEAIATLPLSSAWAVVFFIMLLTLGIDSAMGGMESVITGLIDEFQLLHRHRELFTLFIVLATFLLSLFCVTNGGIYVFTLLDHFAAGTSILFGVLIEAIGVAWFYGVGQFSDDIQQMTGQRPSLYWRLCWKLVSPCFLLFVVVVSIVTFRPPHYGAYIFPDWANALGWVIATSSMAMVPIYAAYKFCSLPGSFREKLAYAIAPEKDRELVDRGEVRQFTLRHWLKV
Smad3 FoxH1 inh = blocks human Smad3 binding to FoxH1 peptide | TR-FRET Smad3/Dy647-FoxH1 peptide binding, europium anti-His | inhibition, % at 25 µM | actives 0.29% (n = 88,000) | AID 630;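 active = compounds that reduce the energy-transfer binding signal between the protein and its labelled peptide by more than half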
TNAP act mid DEA = human TNAP activation, intermediate phosphate acceptor; purified TNAP, CDP-star luminescence, 100 mM DEA, 30 min; stronger effect = higher value; scale: 0 levamisole-inhibited, 1 vehicle-only enzyme; 64,000 tested, under 10 active; activation factor at 20 µM; P05186;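 active = activation factor of at least 2 at 20 µM, relative to controls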
PostGolgi ctrl = yeast control strain growth, post-Golgi counter-screen. efflux-deficient yeast background strain, growth absorbance A615, 16 h. actives 5% (n = 98,000). inhibition, % at 10 µM
Large screens that a line does not name were inactive. A selection: hits, their analogues and other compounds. The true share with any hit is near 8.7%. Rule as the data show it, unless noted: active = inhibition above about 30%; inactive = the rest.

CC1(C)CC(=O)C2=C(C1)NC(SCC(=O)Nc1ccccc1)=C(C#N)C21CCCCC1	none
COc1ccccc1-c1cc(C(=O)N/N=C/c2sccc2C)c2ccccc2n1	PostGolgi ctrl 48 (no result: Smad3 FoxH1 inh, TNAP act mid DEA)
CCCCN1C(=O)C(NC(=O)C2CC2)(C(F)(F)F)C2=C1CC(C)(C)CC2=O (stereo not given)	none (no result: Smad3 FoxH1 inh, TNAP act mid DEA)
O=S(=O)(c1cccc2ccccc12)N1CCSC1	none (no result: PostGolgi yeast, PostGolgi ctrl)
CCOC(=O)c1ccc(NC(=O)c2nc[nH]c2C(=O)NCC(=O)OC(C)(C)C)cc1	none (no result: PostGolgi yeast, Smad3 FoxH1 inh, TNAP act mid DEA, PostGolgi ctrl)
COc1ccc(-n2c(Cc3cccn3C)nnc2SCC(=O)Nc2ccc(C(C)=O)cc2)cc1	Cav32 inh -8.4
CC1CCCC(C)N1C(=O)c1cccc2c1-c1ccccc1/C2=N/O (stereo not given)	Cav32 inh -6.4, hDAT+cocaine 4 (no result: PostGolgi yeast, TNAP act mid DEA, PostGolgi ctrl)
Nc1ncnc2nc(SCCN3CCCCC3)[nH]c12	none (no result: Cav32 inh, hDAT+cocaine)
COc1cc(OC)nc(NC(=O)CSc2nc3ccccc3[nH]2)n1	none
COc1ccc(NC(=O)/C(Cl)=C(/Cl)S(=O)(=O)Cc2ccc(C)cc2)cn1	PostGolgi yeast 97, PostGolgi ctrl 84 (no result: TNAP act mid DEA)
O=C1c2ccccc2C(=O)N1Cc1ccco1	none
CCOc1ccc2[nH]c(=O)c(CN(Cc3ccc(F)cc3)C(=O)c3ccco3)cc2c1	Cav32 inh -4.3
Cc1cnc(NC(=O)COc2cccc3c2OC(C)(C)C3)s1	none (no result: TNAP act mid DEA)
Cc1ccsc1/C=N/NC(=O)c1c[nH]c2ccccc12	none (no result: Smad3 FoxH1 inh, TNAP act mid DEA)
CCc1nnc(NC(=O)CSc2nc3c(cc2C#N)CCCC3)s1	none
O=C(CCC1COc2ccccc2O1)NCc1ccccc1 (stereo not given)	none (no result: TNAP act mid DEA)
COCC(=O)Nc1cccc(C(F)(F)F)c1	none
CCc1nnc(NC(=O)CSc2nnc(Cc3ccccc3)o2)s1	Cav32 inh 3.8
O=C(CN(C(=O)Cn1nnc(-c2cccs2)n1)c1ccc2c(c1)OCCO2)NC1CCCCC1	Cav32 inh -4.07
CCOC(=O)N1C2=NC(C(=O)OC)=C(C(=O)OC)[C@@H]3N(Cc4ccccc4)c4ccccc4[C@]23C[C@H]1C(=O)OC	none (no result: PostGolgi yeast, Smad3 FoxH1 inh, TNAP act mid DEA, PostGolgi ctrl)
CCOc1ccc2nc(N/C(N)=N/C(=S)Nc3cccc(C)c3)nc(C)c2c1	Cav32 inh -5.5 (no result: Smad3 FoxH1 inh, TNAP act mid DEA)
O=C(NCc1cccnc1)c1ccc(=O)oc1	none
CC(=O)Oc1ccc2c(=O)c(-c3ccccc3)c(C)oc2c1	Cav32 inh -4.5 (no result: PostGolgi yeast, Smad3 FoxH1 inh, TNAP act mid DEA, PostGolgi ctrl)
Cc1ccc2c(C)nc(Nc3nc(CSc4nnnn4-c4ccccc4)cc(=O)[nH]3)nc2c1	none (no result: Cav32 inh)
O[C@]1(c2ccccc2)c2ccccc2NC2=NCCN21	none (no result: PostGolgi yeast, Cav32 inh, hDAT+cocaine, TNAP act mid DEA, PostGolgi ctrl)
Cc1cccc(CN2CCN(C(=O)c3ccccc3F)CC2)c1	none
COc1ccc(C(=O)Nc2ccccc2N2CCN(C(=O)C(C)C)CC2)cc1Cl	none (no result: TNAP act mid DEA)
Cc1nn(Cc2cccc(C(=O)NC(C)c3ccc(C(C)(C)C)cc3)c2)c(C)c1[N+](=O)[O-] (stereo not given)	PostGolgi yeast 51 (no result: Smad3 FoxH1 inh, TNAP act mid DEA)
CSc1oc(-c2ccc(F)cc2)nc1S(=O)(=O)c1ccccc1	none (no result: PostGolgi yeast, TNAP act mid DEA, PostGolgi ctrl)
COC(=O)c1c(C)c2c(C)cc3ccccn3c-2c1C(=O)OC	none (no result: Smad3 FoxH1 inh, TNAP act mid DEA)
O=c1c2ccccc2c(/C=N/c2ncn[nH]2)c(O)n1Cc1ccccc1	PostGolgi ctrl 30 (no result: hDAT+cocaine)
COc1cc2c(cc1NC(=O)CSc1nc3ccccc3[nH]1)oc1ccccc12	PostGolgi ctrl 74 (no result: hDAT+cocaine, Smad3 FoxH1 inh, TNAP act mid DEA)
Clc1cccc(COn2c(-c3ccc(Cl)cc3Cl)nc3ncccc32)c1	Cav32 inh -4.1, PostGolgi ctrl 71 (no result: TNAP act mid DEA)
C=CCOc1nc(-c2ccncc2)nc2ccccc12	PostGolgi ctrl 48
COc1cccc(NC(=O)CSc2nnc(-c3ccc(C)cc3)o2)c1	none
Cc1cccc(C)c1NC(=O)C(C)c1ccc(-c2ccccc2)c(F)c1 (stereo not given)	Cav32 inh -4.3 (no result: Smad3 FoxH1 inh, TNAP act mid DEA)
COc1ccc(-c2nc3n(n2)C(=O)CC(c2ccco2)S3)cc1 (stereo not given)	PostGolgi ctrl 41 (no result: Smad3 FoxH1 inh)
CCCC(=O)Nc1nc(C)c(-c2csc(Nc3ccc(Cl)cc3)n2)s1	PostGolgi ctrl 55.7 (no result: Smad3 FoxH1 inh, TNAP act mid DEA)
CCC(C)(C)NC(=O)CN(C(=O)CCC(=O)Nc1cc(C)ccn1)c1ccc2c(c1)OCO2	none
Cc1cc(C(=O)CN2C(=O)NC(c3ccccc3)(c3ccccc3)C2=O)c(C)n1Cc1ccccc1	Cav32 inh -5 (no result: TNAP act mid DEA)
CCCn1c(SCC(N)=O)nc2c(c1=O)C1(CCCC1)Cc1ccccc1-2	PostGolgi ctrl 44 (no result: Cav32 inh, hDAT+cocaine)
C=CCS/C(=N\n1cnc2ccccc2c1=O)N1CCCCC1	none (no result: Smad3 FoxH1 inh)
Cc1nc2nc(CSc3nnc(C)s3)cc(=O)n2[nH]1	none (no result: hDAT+cocaine)
COC(=O)C1=C(N)c2c(F)cccc2C1(C#N)c1ccc(F)cc1 (stereo not given)	Cav32 inh -5.6 (no result: TNAP act mid DEA)
O=S(=O)(NCC(c1cccnc1)N1CCOCC1)c1cccs1 (stereo not given)	none (no result: PostGolgi yeast, TNAP act mid DEA, PostGolgi ctrl)
CCn1c(SCC#N)nc2c(c1=O)C1(CCCC1)Cc1ccccc1-2	Cav32 inh -6.9, PostGolgi ctrl 52
Cc1nn(CC(=O)NNC(=S)Nc2ccccc2)c(C)c1[N+](=O)[O-]	none (no result: Smad3 FoxH1 inh, TNAP act mid DEA)
CC(C)C(C(=O)NCC1CCCO1)N(Cc1ccco1)C(=O)CNS(=O)(=O)c1ccc(F)cc1 (stereo not given)	none
Cc1ccc(NC(=O)C2CCN(S(=O)(=O)c3c(C)n[nH]c3C)CC2)nc1	PostGolgi ctrl 35.4
O=C(NCc1cccnc1)NC1(C(F)(F)F)Oc2ccc(Cl)cc2O1 (stereo not given)	hDAT+cocaine -7.4
COC(=O)n1c(SC)nc2ccccc21	none (no result: Cav32 inh)
CC(=O)c1ccc(Nc2nc(NCCO)nc(OC(C(F)(F)F)C(F)(F)F)n2)cc1	hDAT+cocaine -6.3 (no result: PostGolgi yeast, TNAP act mid DEA, PostGolgi ctrl)
CC(C)c1ccc(NC(=O)N(CCc2nc3ccccc3[nH]2)C2CCCC2)cc1	Cav32 inh -6.6 (no result: TNAP act mid DEA)
Cc1ccc(-c2nnn(CC(=O)N3CCCc4ccccc43)n2)cc1	Cav32 inh -4.69, hDAT+cocaine -7.78 (no result: TNAP act mid DEA)
CC1Cc2ccccc2N1c1ncnc2c1nnn2Cc1ccccc1 (stereo not given)	PostGolgi ctrl 42
CC(C)OC(=O)c1c2nc3ccccc3nc2n2c1[nH]c(=O)c1ccccc12	PostGolgi yeast 34, PostGolgi ctrl 71 (no result: Cav32 inh)
CCOc1ccc(NC(=O)CSc2nnc(Cc3cccn3C)n2-c2ccc(OC)cc2)cc1	none
OC1CCCN(c2c3c(nc4cc(-c5cccc(Cl)c5)nn24)CCC3)C1 (stereo not given)	PostGolgi ctrl 96
Cc1nn(C)c(C)c1S(=O)(=O)N1CCCC(C(=O)N2CCN(c3ccc(Cl)cc3)CC2)C1 (stereo not given)	none

Screens from PubChem BioAssay.
